The campaign covered roughly 5,500 compounds. About 2,000 (36%) were called active. Roughly 18% stayed inconclusive and do not appear here. Cut-off read from the data, not from the text of the source: active = normalized growth mostly below about 0.91 (no sharp cut-off); inconclusive = no clear call, values can overlap the other calls; inactive = mostly above about 0.92. The list shows a part of the results.
Test: chemical genetic growth profiling, strain panel (AID 1159580);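 note: tested at 20 µM; growth read once vehicle control cultures reached saturation at 30 °C; 1 = growth at the plate median or of vehicle wells; lower values mean less growth of the strain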
Conditions: S. cerevisiae deletion strains, growth OD

Measured: normalized growth

COc1ccc(C(=O)CSC2=NCCc3ccccc32)cc1
inactive: locus YAR019C, strain CDC15, hits give low values 0.975 | locus YBL105C, strain PKC1, hits give low values 0.982 | locus YBR135W, strain CKS1, hits give low values 0.959 | locus YBR136W, strain MEC1, hits give low values 0.978 | locus YBR160W, strain CDC28, hits give low values 0.974 | locus YDL017W, strain CDC7, hits give low values 0.98 | locus YDL028C, strain MPS1, hits give low values 0.97 | locus YDL101C, strain DUN1, hits give low values 0.976 | locus YDL108W, strain KIN28, hits give low values 0.968 | locus YDL132W, strain cdc53, hits give low values 0.974 | locus YDL214C, strain PRR2, hits give low values 0.999 | locus YDR052C, strain DBF4, hits give low values 0.983 | locus YDR054C, strain cdc34, hits give low values 0.978 | locus YDR226W, strain ADK1, hits give low values 0.971 | locus YDR477W, strain SNF1, hits give low values 1 | locus YER123W, strain YCK3, hits give low values 1.02 | locus YER133W, strain GLC7, hits give low values 1.01 | locus YFL009W, strain cdc4, hits give low values 0.968 | locus YFL029C, strain CAK1, hits give low values 0.972 | locus YFR003C, strain YPI1, hits give low values 0.979 | locus YFR019W, strain FAB1, hits give low values 1.04 | locus YFR028C, strain CDC14, hits give low values 0.982 | locus YGR040W, strain KSS1, hits give low values 1 | locus YGR052W, strain FMP48, hits give low values 1.13 | locus YGR092W, strain DBF2, hits give low values 0.984 | locus YHR030C, strain SLT2, hits give low values 1.01 | locus YHR079C, strain IRE1, hits give low values 1 | locus YHR082C, strain KSP1, hits give low values 1.04 | locus YHR205W, strain SCH9, hits give low values 0.938 | locus YIL147C, strain SLN1, hits give low values 0.971 | locus YJL095W, strain BCK1, hits give low values 0.969 | locus YJL128C, strain PBS2, hits give low values 0.951 | locus YJL157C, strain FAR1, hits give low values 0.995 | locus YJR016C, strain ILV3, hits give low values 0.972 | locus YJR066W, strain TOR1 (second series), hits give low values 1 | locus YJR066W, strain TOR1, hits give low values 0.985 | locus YKL048C, strain ELM1, hits give low values 1.03 | locus YKL067W, strain YNK1, hits give low values 0.997 | locus YKL101W, strain HSL1, hits give low values 0.98 | locus YKL193C, strain SDS22, hits give low values 0.966 | locus YKL203C, strain TOR2, hits give low values 1.05 | locus YLR113W, strain HOG1, hits give low values 0.99 | locus YLR133W, strain CKI1, hits give low values 1.01 | locus YLR403W, strain SFP1, hits give low values 1.01 | locus YML070W, strain DAK1, hits give low values 1 | locus YMR001C, strain CDC5, hits give low values 0.962 | locus YMR205C, strain PFK2 (second series), hits give low values 0.998 | locus YMR277W, strain FCP1, hits give low values 0.968 | locus YNL006W, strain LST8, hits give low values 0.969 | locus YNL020C, strain ARK1, hits give low values 1.02 | locus YNL161W, strain CBK1, hits give low values 0.964 | locus YNL183C, strain NPR1, hits give low values 0.977 | locus YNL207W, strain RIO2, hits give low values 0.977 | locus YNL222W, strain SSU72, hits give low values 0.976 | locus YNL307C, strain MCK1 (second series), hits give low values 1.02 | locus YOL078W, strain AVO1, hits give low values 0.966 | locus YOL136C, strain PFK27, hits give low values 1.02 | locus YOR061W, strain CKA2, hits give low values 0.967 | locus YOR119C, strain RIO1, hits give low values 1.07 | locus YOR231W, strain MKK1, hits give low values 0.966 | locus YOR329C, strain SCD5, hits give low values 0.982 | locus YPL031C, strain PHO85, hits give low values 0.997 | locus YPL153C, strain RAD53, hits give low values 1 | locus YPL204W, strain HRR25, hits give low values 1.02 | locus YPL209C, strain IPL1, hits give low values 0.973 | locus YPL256C, strain CLN2, hits give low values 1.07 | locus YPR025C, strain CCL1, hits give low values 0.97 | locus YPR106W, strain ISR1, hits give low values 0.986 | locus YPR111W, strain DBF20, hits give low values 0.97 | strain NNK1, hits give low values 0.995 | strain TSCII, hits give low values 0.964

Source: PubChem BioAssay AID1159580 (chemical genetic matrix, 2015)
